The record followed here is PubChem BioAssay AID651820 (National Center for Advancing Translational Sciences (NCATS), 2012).

Hit rate of the full screen: of about 340,000 compounds, about 12,000 (3.5%) were called active. Entries that show only a call come without a potency. Another 18% or so got no clear call; they are omitted. This is one part of a sample in which actives are shown more often than they occur. Values without a mark were called inactive. The call rests on the fitted dose curve; in most records, active means well fitted inhibition curve with a large enough effect; inconclusive means small, poorly fitted or top-dose-only effect, or another doubt; inactive means no such curve, though single readings can be large or run the other way.
Potency means the concentration at half of the fitted maximal effect.

A short description of the assay: qHTS Assay for Inhibitors of Hepatitis C Virus (HCV). Conditions: Huh7.5.1 HCVcc-Cre infection, luciferase reporter, 44 h; series mostly up to 41.8 µM. The essentials:
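Antiviral activity was scored by luciferase reporter output from cells infected with HCVcc-Cre (~0.5 moi) in presence of compound, 44 h infection period, cells seeded 1,000/well 4 h prior.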
On the technique in general: qHTS replaces the single test concentration by a dilution series.
For the compound `COc1ccc(OCC(O)CN(C)C(=O)C(C)Oc2ccccc2)cc1` (stereo not given), the Potency entry is “inactive”.
As for `O=C(NCCS(=O)(=O)N1CCN(c2ccccc2)CC1)c1ccco1`, the activity change, negative = inhibition was 5.8% [at 8.37 µM].
As for `CCOc1ccc(NC(=O)Nc2cc(C)on2)cc1`, the Potency entry is “inactive”.
As for `COc1ccc(NC(=O)CN(C)C(=O)CC2CCCCC2)cc1`, the Potency result is “inactive”.
For the compound `COc1cccc(C(=O)N2CCC(n3nccc3NC(=O)C3CCOC3)CC2)c1` (stereo not given), the Potency result is “inactive”.
The same measure, in the same setting: as for `O=C(NCc1ccccc1Cl)C(=O)NCC1CCCN1S(=O)(=O)c1cccs1` (stereo not given), the entry is “inactive”.
Still for that read-out and setting: as for `O=C(c1ccccc1)N1CCN(c2ccc([N+](=O)[O-])c(NCc3ccco3)c2)CC1`, the figure is 8.91 µM (active); as for `Cc1ccc(S(=O)(=O)NCCC(=O)NC2CCN(Cc3ccccc3)CC2)cc1`, “inactive”.
`COCCN(C(=O)C(C)N1C(=O)c2ccccc2C1=O)c1c(N)n(CC(C)C)c(=O)[nH]c1=O` (stereo not given): the Potency result is “inactive”.
Take `Nc1nc(Nc2ccccc2)nc(NCCO)c1[N+](=O)[O-]`: the Potency result is “inactive”.
Regarding `O=C(NCc1cccs1)C1CCN(S(=O)(=O)c2ccc(Cl)cc2)CC1`, the Potency result is “inactive”.
In the case of `N=C1C(c2nc3ccccc3s2)=C(O)CN1NC(=O)c1ccc([N+](=O)[O-])cc1`, the Potency is 11.2 µM (active).
With `NS(=O)(=O)c1cccc(NC(=O)CSc2nc3ccccc3n2-c2ccccc2)c1`, the Potency entry was “inactive”.
On the same count and under the same terms, with `COc1ccc(C(=O)N(C)Cc2ccc(OC)c(OC)c2OC)cc1S(=O)(=O)N1CCOCC1` the entry was “inactive”; with `CN(C(=O)CSc1cccc[n+]1[O-])C1CCCCC1`, “inactive”.
Same read-out and setting: as for `COc1ccc2[nH]c3ccc(OC)cc3c2c1`, the figure is 25.1 µM (active); as for `CC(=O)c1cccc(NC(=O)c2cc(C)nn2-c2ccccc2)c1`, “inactive”; as for `COc1ccccc1CNC(=O)COC(=O)CNS(=O)(=O)c1ccc(NC(C)=O)cc1`, “inactive”.
The same measure, in the same setting: with `CCN(Cc1ccccc1)S(=O)(=O)c1cc2c3c(c1)CCN3C(=O)CC2` the entry was “inactive”; with `Cc1nc(-c2ccc(F)cc2)c(CC(=O)Nc2cccc(S(=O)(=O)N3CCOCC3)c2)s1`, “inactive”; with `CC(=O)OCC(=O)C1(O)CCC2C3CC(C)C4=CC(=O)CCC4(C)C3C(O)CC21C` (stereo not given), “inactive”.
Consider `COc1ccc(Br)cc1CN(C)C(=O)C1CC(=O)N(C2CCCC2)C1` (stereo not given), for which the Potency entry is “inactive”.
Turning to `CCOc1ccc(S(=O)(=O)N2CCCCC2)cc1NC(=O)CN1CCCC1c1cccs1` (stereo not given), the Potency is 4.47 µM (active).
Same read-out and setting: with `Cc1nc2ccccc2c2oc(C(=O)NCCCN3CCC(C)CC3)cc12` the entry was “inactive”; with `CC(=O)N1CCCc2cc(S(=O)(=O)CCC(=O)N3CCN(c4ccccc4)CC3)ccc21`, “inactive”; with `O=C(c1ccccc1[N+](=O)[O-])N1CCC2(CC1)OCCO2`, “inactive”.
On the same count and under the same terms, with `CCN(C(=O)CSc1cccc[n+]1[O-])c1ccccc1` the entry was “inactive”; with `CCOC(=O)c1nc(Nc2ccc(C(=O)OC)cc2)c2ccccc2n1`, “inactive”; with `CN(C)C(=O)Oc1ccc2c(c1)O/C(=C\c1ccccc1)C2=O`, “inactive”.
As to `COc1cccc(NC(=O)CSc2nccn(-c3ccc4c(c3)OCCO4)c2=O)c1`, the Potency result was “inactive”.
For `C[C@H]1CN([C@@H](C)CO)C(=O)Cc2cc(NC(=O)Cc3ccccc3)ccc2O[C@H]1CN(C)S(=O)(=O)c1cccs1`, the Potency entry was “inactive”.
On the same count and under the same terms, with `CCc1cccc(CC)c1NC(=S)Nc1ccc2cn[nH]c2c1` the entry was “inactive”; with `COc1ccccc1NC(=O)N(O)C1(C#N)CCCCC1`, “inactive”; with `O=C(CSc1nccn1-c1cccc(F)c1)NC1CCCC1`, “inactive”.
Take `C[C@H]1COC(=O)[C@H](CC(=O)OC(C)(C)C)C/C=C\C[C@@H](CC(=O)N[C@H](CO)Cc2ccccc2)C(=O)N1`: the Potency result was “inactive”.
On the same count and under the same terms, with `COC(=O)CCc1sc(Nc2ccc(Br)cc2)nc1-c1ccc(OC)cc1` the entry was “inactive”.
Turning to `Cc1ccc(-n2nc3c(=O)n(C(C)C(=O)NCc4ccc5c(c4)OCO5)nc(C)c3c2C)cc1` (stereo not given), the Potency was 11.2 µM (active).
For `COc1ccc(C2NCCCC2c2ccccc2)cc1` (stereo not given), the Potency entry was “inactive”.
On the same count and under the same terms, as for `Cc1cc2c(cc1C)N(C(=O)CN1C(=O)c3ccccc3C1=O)C(C)(C)c1ssc(=S)c1-2`, the figure is 8.91 µM (active); as for `CC(C)(C)c1ccc(Oc2ccc(N)cc2)cc1`, 3.55 µM (active); as for `CCOc1ccc(-n2c(SCC(=O)Nc3ccc(OC)cc3)nc3sc4c(c3c2=O)CCN(C)C4)cc1`, 11.2 µM (active).
Same read-out and setting: as for `CC1Sc2ccc(C(=O)NCc3ccccc3Cl)cc2NC1=O` (stereo not given), the entry is “inactive”; as for `COc1ccc(C2=NN(C(=O)CSc3nnnn3C)C(c3ccco3)C2)cc1` (stereo not given), “inactive”; as for `CCOc1ccc(-c2n[nH]c(C)c2-c2ccccn2)c(O)c1`, “inactive”.
On the same count and under the same terms, as for `Cc1n[nH]c(=O)c2c(NC(=O)CSc3cc(Cl)ccc3Cl)oc(C)c12`, the entry is “inactive”; as for `O=C(NOCc1ccccc1)c1cccc([N+](=O)[O-])c1`, “inactive”; as for `O=C(O[C@@H]1[C@H](Cc2ccccc2)NS(=O)(=O)[C@H]2C[C@@H]3C=C[C@]12O3)c1ccccc1Br`, “inactive”.
Take `CCCCNC(=O)N(O)C1N(/N=C/c2ccccc2O)C(=S)SC1(C)C` (stereo not given): the Potency was 7.08 µM (active).
As to `Cc1nnc(N/N=C/c2ccccn2)[nH]c1=O`, the Potency is 3.55 µM (active).
As for `CC(C)CN(C(=O)COC(=O)c1ccc(Cl)c(N)c1)c1c(N)n(Cc2ccccc2)c(=O)[nH]c1=O`, the Potency result is “inactive”.
On the same count and under the same terms, as for `COc1cccc(CN(C)CC(=O)Nc2ccccc2C(=O)Nc2ccccc2)c1`, the entry is “inactive”.
`CCOC(=O)CSc1nnc(-c2ccco2)n1C`: the Potency result is “inactive”.
As for `COCOc1cc(O)c(C(=O)/C=C/c2ccc(OCOC)c(OCOC)c2)c(OCOC)c1`, the Potency is 7.94 µM (active).
Take `CC[C@]12c3[nH]c4cc(CCC(=O)N(C)C)ccc4c3CCN1C(=O)[C@@H](CC(=O)NCc1ccco1)C[C@@H]2C(=O)N1CCN(C(=O)c2ccco2)CC1`: the activity change, negative = inhibition was -1.33% [at 8.37 µM].
In the case of `CC(=O)c1c(OCC(=O)N(C)C2CCCCC2)ccc2c(C)cc(=O)oc12`, the Potency entry is “inactive”.
For `O=C(COC(=O)Cn1[nH]c(=O)c2ccccc2c1=O)Nc1ncc(Cl)cc1Cl`, the Potency result is “inactive”.
Still for that read-out and setting: with `CC(OC(=O)Cc1ccc(F)cc1)C(=O)N1CCc2ccccc21` (stereo not given) the entry was “inactive”; with `Cc1ccc(NC(=O)CN(C)C(=O)c2ccc(Cl)c(S(=O)(=O)NCc3ccco3)c2)cc1`, “inactive”.
Still for that read-out and setting: as for `Cc1cc(C(F)(F)F)nn1-c1nc(-c2ccco2)cc(C(F)(F)F)n1`, the entry is “inactive”; as for `CC(=O)Nc1ccc(SC[C@H](Cc2ccccc2)N2CC[C@@H](C)CCC2=O)cc1`, “inactive”; as for `O=C(NCCc1ccccc1)c1c[nH]c2ccc(F)cc2c1=O`, “inactive”.
As to `C=CCCC(=O)N1C[C@H]2CON(C)[C@H]2C[C@H]1c1cccc(Nc2ccccc2)c1`, the activity change, negative = inhibition is -15.5% [at 8.37 µM].
As to `Cc1cccc(NC(=O)Cn2c(=O)n(Cc3ccccc3)c(=O)c3c(C)c(C)sc32)c1`, the Potency is 10 µM (active).
Still for that read-out and setting: as for `O=C(CNc1ccccc1N1CCCC1=O)Nc1cc(Cl)ccc1-n1cncn1`, the entry is “inactive”.
Still for that read-out and setting: as for `Cc1cccc(-n2c(=O)c3c(C)c(C)sc3n(CC(N)=O)c2=O)c1`, the entry is “inactive”.
